Assay outcomes: PubChem, several laboratories
The list is not random: actives were taken first. Their share in the collection is about 2.6%.
TROY NFkB inh = inhibitors of TROY-driven NF-kB signaling, primary screen, Q293 LMP1-TROYcd cells, NF-kB luciferase, uHTS; AID 1347056, 2019; Q293 LMP1-TROYcd NF-kB luciferase reporter, 4 h; inhibition, % at 10 µM; hit rate 0.98% among 360,000;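 active means compounds whose plate-normalised and pattern-corrected inhibition of the luciferase reporter signal at the single screening dose is 50% or more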
HSP90 inh = HSP90 inhibitors, primary screen, cell lysate, luminescence. Heat shock protein HSP 90 (rabbit reticulocyte lysate; luciferase refolding). Rabbit reticulocyte lysate, luciferase refolding luminescence, 3 h. inhibition, % at 5.6 µM. hit rate 0.91% among 290,000. AID 1789, 2009;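 active means inhibition above the screen-wide mean plus 3 SD, computed separately per campaign, cut at about 16% in these data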;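 further: inhibitors lower the luminescence because luciferase stays unfolded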
TWEAK-Fn14 inh = inhibitors of TWEAK-Fn14 signaling, primary screen, luciferase reporter cells, uHTS. AID 1159606, 2016. hit rate 2% among 360,000. inhibition, % at 10 µM. TWEAK-stimulated Fn14 reporter cells, luciferase luminescence, 8 h; in the data active means inhibition above about 50%
EBV LMP1 NFkB = EBV LMP1-driven NF-kappaB luciferase reporter inhibitors, primary screen, cell-based, luminescence, single point; inhibition, % at 12.5 µM; LMP1-induced NF-kappaB luciferase reporter cells; hit rate 0.69% among 350,000; in the data active means inhibition above about 41%
LGR2 inh = inhibitors of bursicon-induced LGR2 CRE-luciferase signal, primary screen, cell-based, HEK293, CRE-luciferase reporter, bursicon stimulation. inhibition, % at 9.99 µM. AID 720647, 2013. hit rate 0.35% among 380,000. bursicon-stimulated, 4 h;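 active means drop in luminescence signal, shown as inhibition above about 50% in the replicate tests, limit read from the data, passing the limit was not always enough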;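 further: agonist challenge used bursicon conditioned medium at about half maximal strength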
aDG glyco act = activators of alpha-DG glycosylation, primary screen, uHTS, Pro5-aDG cells, AlphaScreen. activation, % at 10 µM. hit rate 0.22% among 360,000. alpha-DG glycosylation AlphaScreen (IIH6); 0% Pro5, 100% B10-LARGE cell signal;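 active means activation of at least 8% versus controls, or a plate z-score of at least 8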;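 further: Pro5 are CHO cells carrying HIG-tagged alpha-DG that lacks glycosylation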
Of the large screens only hits and unclear results are named; the others gave an inactive call.

O=C(CSc1nnc2scc(-c3ccccc3)n12)Nc1nsc(-c2ccc(Cl)cc2)n1	TWEAK-Fn14 inh 54 (no result: LGR2 inh)
C[C@@H]1CN([C@H](C)CO)C(=O)Cc2cc(NC(=O)C3CCCCC3)ccc2O[C@H]1CN(C)Cc1ccc2c(c1)OCO2	none (no result: TROY NFkB inh, HSP90 inh, TWEAK-Fn14 inh, EBV LMP1 NFkB, aDG glyco act)
Cc1ccc(S(=O)(=O)Nc2ccc3c(c2)C(=O)N([C@H](C)CO)C[C@H](C)[C@@H](CN(C)C(=O)Nc2c(C)noc2C)O3)cc1	none (no result: TROY NFkB inh, HSP90 inh, TWEAK-Fn14 inh, EBV LMP1 NFkB, aDG glyco act)
COCC(=O)N1CC2(C1)[C@H](c1ccc(-c3ccccc3)cc1)[C@@H](CO)N2C(C)=O	none (no result: TROY NFkB inh, HSP90 inh, TWEAK-Fn14 inh, EBV LMP1 NFkB, aDG glyco act)
O=C1c2ccc3c4c(ccc(c24)C(=O)N1c1cccc(O)c1)C(=O)N(c1cccc(O)c1)C3=O	aDG glyco act 4.0
FC(F)(F)c1nc(N2CCN(c3ccccc3)CC2)nc2c1CCCCC2	TROY NFkB inh 57.2, TWEAK-Fn14 inh 93.5 (no result: LGR2 inh)
COc1ccc2c(C#CCCO)c(-c3ccc(S(C)(=O)=O)cc3)sc2c1	none (no result: HSP90 inh)
CC(=O)c1ccc(Nc2nc(C)cc(C)n2)cc1	EBV LMP1 NFkB 79.9
CN(C)C(=O)C[C@@H]1C[C@@H]2c3cc(NC(=O)Cc4ccncc4)ccc3O[C@@H]2[C@H](CO)O1	none (no result: TROY NFkB inh, HSP90 inh, TWEAK-Fn14 inh, EBV LMP1 NFkB, aDG glyco act)
Cc1ccc(NC(=O)Cc2ccc(Cl)cc2)cc1S(=O)(=O)N1CCCCCC1	none (no result: HSP90 inh)
CC(C)Oc1ccc(C(=O)Nc2ccc(Cl)c(S(=O)(=O)Nc3ccc(Cl)cc3)c2)cc1	TROY NFkB inh 54.5, TWEAK-Fn14 inh 90.1
O=C(Nc1ccc(Cl)cc1)N1C[C@H]2[C@@H](c3ccccc31)[C@H](CO)N2C(=O)c1ccccn1	none (no result: TROY NFkB inh, HSP90 inh, TWEAK-Fn14 inh, EBV LMP1 NFkB, aDG glyco act)
CCCCC(=O)NC(c1cccs1)c1cc(Cl)c2cccnc2c1O (configuration not stated)	none
Cc1ccc(Cc2c(-c3ccco3)nc3c(C)cc(Br)cn23)cc1	none (no result: HSP90 inh, EBV LMP1 NFkB)
CNC(=O)c1c(O)c2cccc3c2n(c1=O)CC3	TWEAK-Fn14 inh 53 (no result: TROY NFkB inh, LGR2 inh)
Cc1ccc(S(=O)(=O)Nc2ccc3c(c2)CC(=O)N([C@@H](C)CO)C[C@@H](C)[C@H](CN(C)Cc2ccc4c(c2)OCO4)O3)cc1	none (no result: TROY NFkB inh, HSP90 inh, TWEAK-Fn14 inh, EBV LMP1 NFkB, aDG glyco act)
CCOc1ccc(NC(=O)Cn2cc(C(C)=O)c3ccccc32)cc1	none
CCOc1ccc(-c2csc(/C(C#N)=C\c3ccc(O)c([N+](=O)[O-])c3)n2)cc1	TROY NFkB inh 71, TWEAK-Fn14 inh 104
O=Cc1cc(CCC(=O)O)ccc1O	EBV LMP1 NFkB 53.3
O=C(/C=C/c1ccccc1)NC(NC(=S)Nc1ccc(Cl)cc1Cl)C(Cl)(Cl)Cl (configuration not stated)	TWEAK-Fn14 inh 64 (no result: LGR2 inh)
CCOc1ccc(C(=O)Nc2cccc(C)n2)cc1	TWEAK-Fn14 inh 63 (no result: LGR2 inh)
O=C(CN1CCOCC1)N[C@@H]1CC[C@@H](CCn2cc(C3CC3)nn2)O[C@@H]1CO	none (no result: TROY NFkB inh, HSP90 inh, TWEAK-Fn14 inh, EBV LMP1 NFkB, aDG glyco act)
CC=Cc1ccc2n(c1=O)C[C@H]1[C@H](CO)[C@@H](C(=O)NCC3CC3)[C@@H]2N1C(=O)c1ccccc1 (mixture of isomers)	none (no result: TROY NFkB inh, HSP90 inh, TWEAK-Fn14 inh, EBV LMP1 NFkB, aDG glyco act)
NC(=S)NN=Cc1nccc2ccccc12	TWEAK-Fn14 inh 76.5, EBV LMP1 NFkB 82.1 (no result: HSP90 inh)
O=C(NC1Cc2ccccc2C1)[C@@H]1[C@@H](CO)[C@@H]2Cn3c(cccc3=O)[C@H]1N2C(=O)CC1CC1	none (no result: TROY NFkB inh, HSP90 inh, TWEAK-Fn14 inh, EBV LMP1 NFkB, aDG glyco act)
CN1CCN(C(=O)C[C@H]2CC[C@H]3[C@@H](COC[C@@H](O)CN3S(=O)(=O)c3cccc(Cl)c3)O2)CC1	none (no result: TROY NFkB inh, HSP90 inh, TWEAK-Fn14 inh, EBV LMP1 NFkB, aDG glyco act)
O=S(=O)(Cc1ccccc1)N1CCCCN2[C@H](CO)[C@H](c3ccc(-c4ccccc4)cc3)[C@@H]2C1	none (no result: TROY NFkB inh, HSP90 inh, TWEAK-Fn14 inh, EBV LMP1 NFkB, aDG glyco act)
Cn1c2ccccc2c2cc(/C=N/NC(=O)c3ccc(N)cc3)ccc21	none
Brc1ccc(-c2ncc(-c3ccccc3)cn2)cc1	TWEAK-Fn14 inh 52 (no result: LGR2 inh)
C=CCN(c1ccccc1)S(=O)(=O)c1cccc(C(=O)Nc2nnc(SCC)s2)c1	TROY NFkB inh 53
C[C@@H]1CN([C@H](C)CO)C(=O)c2cc(NS(C)(=O)=O)ccc2O[C@@H](C)CCCCO[C@H]1CN(C)S(=O)(=O)c1ccccc1	none (no result: TROY NFkB inh, HSP90 inh, TWEAK-Fn14 inh, EBV LMP1 NFkB, aDG glyco act)
COc1ccc(C(=O)NC(C)c2ccccc2)cc1Br (configuration not stated)	none
O=c1c2ccccc2nc(/C=C/c2ccc([N+](=O)[O-])o2)n1CCCO	EBV LMP1 NFkB 84
COc1cccc(C(=O)NCCC2=CCCCC2)c1	TWEAK-Fn14 inh 51.0 (no result: LGR2 inh)
COc1cc2c(=O)n(CC3CCCO3)c(=O)n(CC(=O)Nc3cccc(Cl)c3)c2cc1OC (configuration not stated)	EBV LMP1 NFkB 85
O=C(COC(=O)c1ccccc1-n1cnnn1)c1ccc(F)cc1	TROY NFkB inh 64, TWEAK-Fn14 inh 53 (no result: HSP90 inh)
S=c1sc2c(Cl)ncnc2n1-c1ccccc1	LGR2 inh 104
COc1ccc2c3c(n(C)c2c1)[C@H](CO)N(C)CC31CN(C(=O)c2ccccc2F)C1	none (no result: TROY NFkB inh, HSP90 inh, TWEAK-Fn14 inh, EBV LMP1 NFkB, aDG glyco act)
Cc1ccc(NC(=O)c2ccccc2NS(=O)(=O)c2ccc(F)cc2)cc1S(=O)(=O)N1CCCCC1	TROY NFkB inh 60, TWEAK-Fn14 inh 72, LGR2 inh inconclusive
O=C(c1cccs1)c1ccccc1Cc1cccs1	TWEAK-Fn14 inh 92 (no result: HSP90 inh)
COc1cc(/C=N/n2c(-c3ccc4c(c3)NC(=O)CO4)csc2=Nc2cccc(C)c2)ccc1O	TWEAK-Fn14 inh 65
COc1ccc(-c2csc3ncnc(NCCO)c23)cc1	TWEAK-Fn14 inh 72, EBV LMP1 NFkB 42
O=C(Oc1ccc(C(=S)N2CCC(O)CC2)cc1)c1ccc(Cl)cc1	TROY NFkB inh 56.8
CC(C)CN(C(=O)COC(=O)C12CC3CC(CC(O)(C3)C1)C2)c1c(N)n(Cc2ccccc2)c(=O)[nH]c1=O	none (no result: HSP90 inh)
Cc1cc(C)cc(OCC(=O)NCC2CCCO2)c1 (configuration not stated)	TROY NFkB inh 73.1, TWEAK-Fn14 inh 88.7
Cc1ccc(C)c(N(CC(=O)Nc2cc(Cl)ccc2Oc2ccccc2)S(C)(=O)=O)c1	none (no result: LGR2 inh)
Cc1ccc(-n2c(C)c([N+](=O)[O-])c3ccc(O)c(CN(C)C)c32)cc1	TROY NFkB inh 51, TWEAK-Fn14 inh 75, EBV LMP1 NFkB inconclusive (no result: LGR2 inh)
COC1=C(C)C(=O)C2=C(C1=O)C1C3CC4=C(C(=O)C(OC)=C(C)C4=O)C(CNC(=O)C(C)=O)N3C(C#N)C(C2)N1C (configuration not stated)	TROY NFkB inh 63, TWEAK-Fn14 inh 100, EBV LMP1 NFkB 77, LGR2 inh 97 (no result: HSP90 inh)
COC(=O)c1ccc2c(c1)C(C)(C)C(/C=C/c1ccc(O)cc1)=[N+]2C	TWEAK-Fn14 inh 94.3, EBV LMP1 NFkB 88.8, LGR2 inh inconclusive
O=C(Oc1c(-c2ccccc2Cl)oc2ccccc2c1=O)c1ccc(Cl)cc1	TWEAK-Fn14 inh 50
Cc1ccc(SSc2cc(C)ccc2N)c(N)c1	TWEAK-Fn14 inh 58 (no result: HSP90 inh)
O=C(CN1C(=O)c2ccccc2C1=O)c1ccccc1	none (no result: LGR2 inh)
